Bioassay records (PubChem)
ALDH1A1 block: ALDH1A1 (human) enzyme inhibition; P00352; Purified ALDH1A1, NADH fluorescence, propionaldehyde substrate; Potency, µM (top dose mostly 75.3 µM), hits mostly inhibitors; actives 7.3% (n = 220,000); AID 1030; active = well fitted inhibition curve with a large enough effect, not every such curve was filed as active; inconclusive = small, poorly fitted or top-dose-only effect, or another doubt; inactive = no such curve, though single readings can be large or run the other way
KDM4E inh: JMJD2E (human) inhibition; B2RXH2; Potency, µM (series often up to 57.1 µM), most hits filed as inhibitors; actives 1.6% (n = 230,000); JMJD2E catalytic domain, FDH-coupled NADH fluorescence (FDH is formaldehyde dehydrogenase); AID 2147; active = well fitted inhibition curve with a large enough effect, not every such curve was filed as active; inconclusive = small, poorly fitted or top-dose-only effect, or another doubt; inactive = no such curve, though single readings can be large or run the other way; note: nearly all actives have a fitted effect of over 50% in size
HPGD inh: blocks human HPGD enzyme activity; purified HPGD, NADH fluorescence kinetic, PGE2 substrate; actives 4.3% (n = 150,000); Potency, µM, hits mostly inhibitors; active = well fitted inhibition curve with a large enough effect, not every such curve was filed as active; inconclusive = small, poorly fitted or top-dose-only effect, or another doubt; inactive = no such curve, though single readings can be large or run the other way
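NADH formation kinetics: reaction with 30 uM PGE2 and 1 mM NAD+ (final), 20 nM enzyme, Tris-HCl pH 8 with Tween 20, after 15 min compound preincubation at room temperature. Fluorescence change, last versus first of five reads.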
HTT ATP protect: Huntington cell model cytoprotection by ATP luminescence | PC12 HTT-Q103 induced, cytoprotection, ATP luminescence, 40 h | Potency, µM (highest dose often 56.4 µM), most hits filed as activators | actives 0.14% (n = 230,000) | AID 1471; note: nearly all actives have a fitted effect of over 45% in size
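Huntington model: PC12 line, ecdysone-inducible HTTQ103 exon1–GFP, tebufenozide 100 nM. Test articles in a dose series. Endpoint luminescence from cellular ATP.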
CBFb RUNX1 block: blocks binding between human CBF-beta and RUNX1; AlphaScreen CBFb-His/RUNX1-biotin binding, biochemical; Potency, µM (titrated, usually from 59.8 µM), actives largely listed as inhibitors; 230,000 tested, under 10 active
Target sequence (Q01196 whole entry, looked up): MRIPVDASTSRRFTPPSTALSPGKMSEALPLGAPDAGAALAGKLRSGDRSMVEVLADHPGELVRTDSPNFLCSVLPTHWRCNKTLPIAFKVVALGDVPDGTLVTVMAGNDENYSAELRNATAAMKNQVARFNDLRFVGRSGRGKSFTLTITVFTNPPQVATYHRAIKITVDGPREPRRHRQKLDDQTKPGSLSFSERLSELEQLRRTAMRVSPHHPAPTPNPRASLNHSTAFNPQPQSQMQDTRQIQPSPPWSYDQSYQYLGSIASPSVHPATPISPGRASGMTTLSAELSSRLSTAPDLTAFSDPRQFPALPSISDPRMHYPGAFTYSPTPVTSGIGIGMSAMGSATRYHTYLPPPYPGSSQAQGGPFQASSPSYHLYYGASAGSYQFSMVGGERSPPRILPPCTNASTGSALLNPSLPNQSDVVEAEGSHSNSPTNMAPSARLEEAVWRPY
Target sequence (Q13951 whole entry, looked up): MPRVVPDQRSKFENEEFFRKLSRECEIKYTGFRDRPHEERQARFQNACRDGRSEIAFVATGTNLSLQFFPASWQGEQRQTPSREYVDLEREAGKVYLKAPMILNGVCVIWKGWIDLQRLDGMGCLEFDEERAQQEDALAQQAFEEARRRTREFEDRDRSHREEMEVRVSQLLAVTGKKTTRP
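CBFb-His/RUNX1-biotin, 30 nM each, preincubated 20 min RT; compound 15 min RT; Ni + streptavidin beads 50 ng each, 90 min RT; AlphaScreen read.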
HTT aggregate: reduces HttQ103-GFP aggregates in PC12 cells; PC12 HttQ103-GFP aggregates, Acumen cytometry, 40 h; Potency, µM (series often up to 46.1 µM), usual class: inhibitors; actives 1.1% (n = 220,000); note: nearly all actives have a fitted effect of over 60% in size
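Multiplexed with ATP-based cell death, this channel scores GFP aggregates in PC12 cells expressing inducible HTTex1-Q103-GFP. Induction used 100 nM tebufenozide; compounds were tested in concentration series.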
Each line names hits and unclear results; the compound was inactive in the other large screens. Hits are enriched below; roughly 9.8% of the tested compounds scored in any of these assays. Unless noted, calls come from the whole dose curve; as a rule, active = well fitted curve in the direction sought with a large enough effect; inconclusive = small, poorly fitted or top-dose-only effect, or another doubt; inactive = no such curve, though single readings can be large; an effect the other way counts as inactive or inconclusive.

O=C(O)CCC(=O)CCC(=O)c1ccccc1	ALDH1A1 block inconclusive
Cc1ccc(-c2nn(C)c(=O)c3ccccc23)cc1CO	HPGD inh 32µM
CCCCCC(=O)N1CCN(CCN=CC2=C(O)CC(c3ccc(OC)cc3)CC2=O)CC1 (stereo unspecified)	ALDH1A1 block inconclusive
O=C1CC(N2CCCN(C3CC(=O)N(c4ccc(F)cc4)C3=O)CC2)C(=O)N1c1ccc(F)cc1 (stereo unspecified)	ALDH1A1 block 12.6µM, HTT aggregate inconclusive
CC1(C)Cc2c(C#N)c(SCC(=O)c3ccccc3)nc(N3CCOCC3)c2CO1	KDM4E inh inconclusive, HPGD inh inconclusive
CCCCOc1ccccc1NC(=O)c1scc2c1OCCO2	KDM4E inh inconclusive, HTT aggregate 13µM (no result: HPGD inh)
C[N+]1(CCC(=O)c2ccccc2)CCCCC1	ALDH1A1 block 1.3µM, HPGD inh 32µM (no result: HTT ATP protect)
Cc1ccccc1N=C/C=C1/C=C(c2ccccc2)OC(C)(C)O1	ALDH1A1 block 2.2µM, KDM4E inh inconclusive
Nc1nc(-c2cccs2)c(NC(=O)c2ccccc2)s1	ALDH1A1 block 20µM, HTT aggregate inconclusive
Cc1nc(NC(=S)Nc2ccccc2)sc1C	ALDH1A1 block 22µM (no result: HPGD inh)
COc1ccc(CCC(=O)N/N=C\c2cccs2)cc1	ALDH1A1 block inconclusive (no result: HPGD inh)
COc1ccc(NC(=O)CNS(=O)(=O)c2cccc3nonc23)c(OC)c1	ALDH1A1 block 12.6µM, HPGD inh inconclusive, HTT aggregate inconclusive
O=S(=O)(Nc1cccc2cccnc12)c1ccc(Br)cc1	none (no result: ALDH1A1 block, KDM4E inh, HPGD inh, HTT ATP protect, HTT aggregate)
NS(=O)(=O)c1ccc(Oc2ccc(S(N)(=O)=O)cc2)cc1	HTT aggregate inconclusive (no result: HPGD inh, HTT ATP protect)
COc1cc(C#N)ccc1OCC(=O)Nc1cccc(S(=O)(=O)N2CCCC2)c1	ALDH1A1 block 13µM (no result: HPGD inh)
COCCNC(=O)C1(C(F)(F)F)C/C(=C\CCO)CCCO1 (stereo unspecified)	none (no result: ALDH1A1 block, KDM4E inh, HPGD inh, HTT ATP protect, HTT aggregate)
COc1ccc(NC(=O)c2nn(C34CC5CC(CC(C5)C3)C4)cc2[N+](=O)[O-])cc1	ALDH1A1 block 0.28µM
CN1C[C@@H](O)[C@@H](O)[C@@H](O)[C@@H]1CO	none (no result: ALDH1A1 block, KDM4E inh, HPGD inh, CBFb RUNX1 block, HTT aggregate)
CCc1cc(C(=O)OC)c(NC(=O)CC2SC(=NC)N(C)C2=O)s1 (stereo unspecified)	none (no result: HPGD inh)
O=C(CCCCCNC(=O)c1ccccc1)N/N=C/c1ccco1	none (no result: HPGD inh)
CC(C)CCNC(=O)CNC(=O)c1cccs1	none
CCOC(=O)c1cnc(SC)nc1Sc1ccccc1Cl	HPGD inh 16µM
COCCn1c(C)cc(C(=O)COC(=O)c2ccc([N+](=O)[O-])o2)c1C	ALDH1A1 block inconclusive (no result: HPGD inh)
COc1ccc(NC(=S)N2CCC(C(=O)c3ccc(C)cc3)CC2)c(OC)c1	none (no result: HPGD inh)
O=C(CN(CC1CCCO1)C(=O)c1nsc(Cl)c1Cl)NC1CCCC1 (stereo unspecified)	none (no result: HPGD inh)
CCOC(=O)C(=O)Nc1nnc(C2CCCCC2)s1	ALDH1A1 block 32µM, HPGD inh 16µM
Cc1cc2cc(CNC(=O)c3ccc(S(=O)(=O)N4CCCC4)cc3)ccc2n1C	ALDH1A1 block 20µM, KDM4E inh inconclusive, CBFb RUNX1 block inconclusive
O=C1OCCC1Sc1ncnc2sc3c(c12)CCC3 (stereo unspecified)	none
Cc1cc(OCC(=O)Nc2ccc(F)c(F)c2)nc(C(C)C)n1	ALDH1A1 block 25µM
CCOc1ccc(NC(=O)C2CC(=O)OC2c2ccccc2)cc1 (stereo unspecified)	ALDH1A1 block 25.1µM (no result: HPGD inh)
COc1cccc(NS(=O)(=O)c2ccc3[nH]cc(C(=O)NC4CC4)c(=O)c3c2)c1	none
Cn1c(SCc2nnc(-c3ccccc3Br)o2)nc2sc3c(c2c1=O)CCC3	HPGD inh 8.91µM, HTT aggregate inconclusive
O=C(CCc1ccccc1)n1nc(-c2ccccc2)nc1NCc1ccco1	KDM4E inh inconclusive, HTT aggregate 25µM
COc1ccc2c(=O)c3c(=O)n(Cc4ccco4)c(C(C)C)nc3oc2c1	ALDH1A1 block 9.5µM
O=C1N=C(N2CCCCC2)S/C1=C/C1=Cc2ccccc2OC1	ALDH1A1 block 28µM (no result: HPGD inh)
O=C(NN1C(=O)c2ccccc2NC1c1ccc([N+](=O)[O-])o1)c1ccc(Br)cc1 (stereo unspecified)	KDM4E inh inconclusive, HTT ATP protect 6.3µM, HTT aggregate inconclusive (no result: HPGD inh)
COc1ccc(C(=O)Nc2cc(OC)ccc2OC)cc1	none
Cc1ccc(N2C(=O)[C@@H]3[C@H](C2=O)C2c4ccccc4C=CN2[C@@H]3C(=O)c2ccco2)cc1 (stereo partly specified)	ALDH1A1 block 4.47µM, HPGD inh 31.6µM
Cc1cc(=O)oc2cc(OCc3ccc(C(=O)OCC(=O)Nc4ccc(N(C)C)cc4)cc3)ccc12	ALDH1A1 block inconclusive, KDM4E inh inconclusive (no result: HPGD inh)
CN1c2ccsc2/C(=N/Nc2ccccc2)CS1(=O)=O	ALDH1A1 block 13µM, KDM4E inh inconclusive, CBFb RUNX1 block inconclusive (no result: HPGD inh)
CCc1nc(SCc2cccnc2)c2c(=O)n(C)c(=O)n(C)c2n1	none
O=C(c1cc2cc([N+](=O)[O-])ccc2s1)N1CCCCC1	ALDH1A1 block 14µM (no result: HPGD inh)
Cc1cccc(NC(=S)N2CCCN(c3ncccc3[N+](=O)[O-])CC2)c1	ALDH1A1 block 14µM (no result: HPGD inh)
CN1CCN(NC(=S)Nc2ccc(Oc3ccccc3)cc2)CC1	none (no result: HPGD inh)
S=C(Nc1ccc2cn[nH]c2c1)Nc1ccc2cn[nH]c2c1	ALDH1A1 block inconclusive (no result: KDM4E inh, CBFb RUNX1 block, HTT aggregate)
CCCCCN1C(=O)Cn2c(nc3ccccc3c2=O)C1C (stereo unspecified)	none (no result: HPGD inh)
O=[N+]([O-])c1ccc(/C=N/N/C(=N/c2ccccn2)c2ccccn2)cc1	ALDH1A1 block inconclusive, HPGD inh 28µM, HTT aggregate inconclusive
CCCn1c(SCC(=O)N2CCN(C(=O)c3ccco3)CC2)nc2ccccc2c1=O	ALDH1A1 block inconclusive (no result: HPGD inh)
CC1=C(C(=O)OCc2ccc3c(c2)OCO3)C(c2ccc(O)c([N+](=O)[O-])c2)NC(=O)N1 (stereo unspecified)	HTT aggregate 7.1µM (no result: HPGD inh, HTT ATP protect)
O=C(NCc1ccccc1)c1ccc(Cl)cc1[N+](=O)[O-]	HPGD inh 13µM
CCOC(=O)c1c(C)[nH]c(C(=O)NCc2ccco2)c1C	none (no result: HPGD inh)
COc1ccc(C2(CNC(=O)/C=C\c3ccco3)CCCC2)cc1OC	ALDH1A1 block 3.5µM, HPGD inh inconclusive, HTT aggregate inconclusive
Cn1c(=O)c(-c2ccc(Cl)cc2)nc2cnc(N3CCNCC3)nc21	ALDH1A1 block inconclusive (no result: KDM4E inh, HPGD inh, CBFb RUNX1 block, HTT aggregate)
O=S(=O)(c1ccccc1)N1CC=C(c2ccccc2)CC1	ALDH1A1 block inconclusive (no result: HPGD inh)
CCCCN(C)C1=CC2=CC(=C(C#N)C#N)CCC2CC1 (stereo unspecified)	ALDH1A1 block inconclusive, HTT aggregate 0.32µM
CC1CCc2nn(CC(=O)N3CCc4ccccc43)cc2C1 (stereo unspecified)	none
Cc1csc2ncc(C(=O)NCc3ccccn3)c(=O)n12	ALDH1A1 block inconclusive, KDM4E inh inconclusive, HPGD inh inconclusive
Cc1ccc(NC(=S)NCCSc2ccc(Cl)cc2)cc1	ALDH1A1 block inconclusive, HTT aggregate inconclusive (no result: HPGD inh)
C[C@@H](C(=O)Cc1ccc2ccccc2c1)[C@@H]1C[C@@]1(C)[C@@H](NP(=O)(c1ccccc1)c1ccccc1)c1ccccc1	none (no result: HTT aggregate)
